Shown are actives, neighbours in structure and some others; about 21% of the full set was active somewhere.
SARS PLP yeast: qHTS of Yeast-based Assay for SARS-CoV PLP | S. cerevisiae expressing SARS-CoV PLpro, growth rescue | Potency, µM (titrated, usually from 32.9 µM), actives largely listed as activators | 330,000 tested, 0.19% active; also: nearly all actives have a fitted effect of over 55% in size
NS1 inh: qHTS Assay for Inhibitors of Influenza NS1 Protein Function; Potency, µM (highest dose often 46.1 µM); 270,000 tested, 0.4% active; AID 2326, 2010; also: actives are rising curves; nearly all actives have a fitted effect of over 50% in size
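Recovery from NS1-induced slow growth read by OD600 in budding yeast switched to galactose assay medium (pH 6.0, -URA) at 1:100 dilution. Compound 23 nl per well; the matching strain lacking NS1 serves as control.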
Pf growth 48h: Primary qHTS for delayed death inhibitors of the malarial parasite plastid, 48 hour incubation | P. falciparum luciferase growth in erythrocytes, 48 h | Potency, µM (titrated, usually from 28.7 µM), hits mostly inhibitors | 310,000 tested, 5.9% active | AID 504832, 2011; active = well fitted inhibition curve with a large enough effect; inconclusive = small, poorly fitted or top-dose-only effect, or another doubt; inactive = no such curve, though single readings can be large or run the other way
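Firefly luciferase activity from engineered P. falciparum reports growth; inhibitors lower the luminescent signal. Cultures contained 2% hematocrit erythrocytes at 0.1% final parasitemia.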
Pf growth 96h: Primary qHTS for delayed death inhibitors of the malarial parasite plastid, 96 hour incubation | P. falciparum luciferase reporter growth, 96 h | Potency, µM (titrated, usually from 28.7 µM), actives largely listed as inhibitors | 320,000 tested, 6.9% active | AID 504834, 2011; active = well fitted inhibition curve with a large enough effect; inconclusive = small, poorly fitted or top-dose-only effect, or another doubt; inactive = no such curve, though single readings can be large or run the other way
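Parasite growth measured via integrated firefly luciferase reporter in P. falciparum. Infected erythrocytes at 2% hematocrit, 0.05% parasitemia final were treated 96 hours at 37 C under 5% CO2, and luminescence was read.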
CHX counter: Cycloheximide Counterscreen for Small Molecule Inhibitors of Shiga Toxin. max response, %. 300,000 tested, 12% active. cell reporter, cycloheximide protein synthesis inhibition counterscreen; in the data active = max response mostly above about 13%, no sharp cut-off; inactive = mostly below about 14%; also: read at 38.3 µM for the half of the compounds with a filed dose
Shiga toxin inh: A qHTS for Small Molecule Inhibitors of Shiga Toxin; inhibition, % at 38.7 µM; Vero cells, Shiga toxin protein synthesis inhibition reporter; 290,000 tested, 9.2% active; in the data active = inhibition mostly above about 28%, no sharp cut-off; inactive = mostly below about 43%
Hits are given with their value; ! = a repeat was not active. Unless noted, calls follow the shape of the full dose curve.

How did O=C(COc1ccc(Cl)cc1)Nc1nnc(C2=COCCO2)o1 do in these assays?
SARS PLP yeast: inactive; Pf growth 48h: inactive; Pf growth 96h: inactive; CHX counter: inactive; Shiga toxin inh: inactive

Results for COc1ccc(Cn2c(SCc3cc(C)ccc3C)nc3cc(OC)c(OC)cc3c2=N)cc1 ?
SARS PLP yeast: inactive; NS1 inh: inactive; Pf growth 48h: 1.7µM; Pf growth 96h: inconclusive; CHX counter: inactive; Shiga toxin inh: inactive

What do the screens show for `COc1cccc(NC(=S)/C(=C(\[O-])c2ccc(OC(F)F)cc2)[n+]2ccccc2)c1`?
SARS PLP yeast: inactive; Pf growth 48h: inactive; Pf growth 96h: inconclusive; CHX counter: inactive; Shiga toxin inh: inactive

Results for CN(C)C(=O)c1ccc(NC(=O)COC(=O)/C=C/c2cccs2)cc1 ?
SARS PLP yeast: inactive; Pf growth 48h: inactive; Pf growth 96h: inactive

Results for COCC(C)n1c(SCC(=O)NCCC2=CCCCC2)nc2ccccc2c1=O (stereo not drawn) ?
SARS PLP yeast: inactive; NS1 inh: inactive; Pf growth 96h: 8.3µM; CHX counter: inactive; Shiga toxin inh: inactive

What do the screens show for `Cc1ccccc1OC(C)C(=O)NC1CCCC1` (stereo not drawn)?
SARS PLP yeast: inactive; NS1 inh: inactive; Pf growth 48h: inactive; Pf growth 96h: inactive; CHX counter: inactive; Shiga toxin inh: inactive

Results for O=C(Nc1cccc(S(=O)(=O)N2CCOCC2)c1)C1CCCCN1S(=O)(=O)c1ccccc1 (stereo not drawn) ?
SARS PLP yeast: inactive; Pf growth 48h: inconclusive; Pf growth 96h: inconclusive

Results for COc1ccc(CNC(=O)c2ccc3c(=O)n(CCCN4CCCC4=O)c(=S)[nH]c3c2)cc1 ?
SARS PLP yeast: inactive; Pf growth 48h: inconclusive; Pf growth 96h: 4.15µM; CHX counter: inactive; Shiga toxin inh: inactive

What do the screens show for `C/C(=N\NC(=O)c1ccc(Cl)cc1)c1cccc(NC(=O)C(C)C)c1`?
SARS PLP yeast: inactive; NS1 inh: inactive; Pf growth 48h: inactive; Pf growth 96h: inactive; CHX counter: 17; Shiga toxin inh: inactive

What do the screens show for `COc1ccccc1C(=O)NC(=O)COC(=O)c1ccc(Cl)nc1`?
SARS PLP yeast: inactive; Pf growth 48h: inactive; Pf growth 96h: inactive

Results for CN1CCN(c2cc(-c3ccccc3)nc3cc(-c4ccc(F)cc4)nn23)CC1 ?
SARS PLP yeast: inactive; NS1 inh: inactive; Pf growth 96h: inactive; CHX counter: inactive; Shiga toxin inh: inactive

Results for C[C@H](NC(=O)c1cc2c([nH]c3ccccc32)c(-c2ccccc2)n1)C(=O)O ?
SARS PLP yeast: inactive; NS1 inh: inconclusive; Pf growth 48h: inconclusive; Pf growth 96h: inconclusive; CHX counter: inactive; Shiga toxin inh: inactive

How did O=C(CSc1nc2c(sc3ccccc32)c(=O)n1-c1ccccc1)NCc1ccco1 do in these assays?
SARS PLP yeast: inactive; NS1 inh: inconclusive; Pf growth 48h: inconclusive; Pf growth 96h: inactive; CHX counter: 29.9; Shiga toxin inh: inactive

What do the screens show for `CN(CC(=O)O)C(=O)[C@H](Cc1ccccc1)NC(=O)[C@@H](CCCN=C(N)N)NC(=O)[C@@H](N)Cc1ccc(O)cc1`?
CHX counter: inactive; Shiga toxin inh: inactive

How did Cc1c(Cl)cccc1NC(=S)NCCc1ccc(Cl)cc1 do in these assays?
SARS PLP yeast: inactive; NS1 inh: inactive; Pf growth 48h: inconclusive; Pf growth 96h: inconclusive; CHX counter: inactive; Shiga toxin inh: inactive

Results for CCn1nc(CC(=O)O)c2ccccc2c1=O ?
SARS PLP yeast: inactive; NS1 inh: inactive; Pf growth 48h: inactive; Pf growth 96h: inactive; CHX counter: inactive; Shiga toxin inh: inactive

How did CC(/C=C/c1ccccc1)=N\NC(=O)CNC(=O)c1ccccc1Cl do in these assays?
SARS PLP yeast: inactive; NS1 inh: inactive; Pf growth 48h: inactive; Pf growth 96h: inactive; CHX counter: 10.1; Shiga toxin inh: inactive

Results for O=C1CCC(C(=O)N2CCN(c3ccccc3)CC2)CN1CC1CCCCC1 (stereo not drawn) ?
SARS PLP yeast: inactive; NS1 inh: inactive; Pf growth 48h: inconclusive; Pf growth 96h: inactive; CHX counter: inactive; Shiga toxin inh: inactive

Results for CN1C(=O)NC(c2ccccc2)C2=C1CN(Cc1ccco1)C2=O (stereo not drawn) ?
SARS PLP yeast: inactive; NS1 inh: inactive; Pf growth 48h: inactive; Pf growth 96h: inactive; CHX counter: inactive; Shiga toxin inh: inactive

How did Oc1c(CNc2ccccc2)cc(COCc2ccccc2)c2cccnc12 do in these assays?
SARS PLP yeast: 4.5µM!; Pf growth 48h: 1.2µM; Pf growth 96h: 3.3µM

Results for C(#Cc1ccccc1)C[N+]1(CC#Cc2ccccc2)CCCC1 ?
SARS PLP yeast: inactive; NS1 inh: inactive; Pf growth 48h: 2.33µM; Pf growth 96h: inconclusive; CHX counter: inactive; Shiga toxin inh: inactive

How did Cc1ccc2nc(-c3ccsc3)c(NC3CCCC3)n2c1 do in these assays?
SARS PLP yeast: inactive; Pf growth 48h: inactive; Pf growth 96h: inactive; CHX counter: inactive; Shiga toxin inh: 51

What do the screens show for `O=S(=O)(c1ccc(Br)cc1)N1CCN(S(=O)(=O)c2ccc(Br)cc2)CC1`?
NS1 inh: inactive

What do the screens show for `CCOC(=O)c1ccc(COC(=O)c2cc3ccccc3oc2=O)o1`?
SARS PLP yeast: inactive; NS1 inh: inactive; Pf growth 48h: inactive; Pf growth 96h: inactive; CHX counter: 28.3; Shiga toxin inh: inactive

How did COc1ccc(CCNC(=O)c2coc3ccccc3c2=O)cc1OC do in these assays?
SARS PLP yeast: inactive; NS1 inh: inactive; Pf growth 48h: inconclusive; Pf growth 96h: inconclusive; CHX counter: inactive; Shiga toxin inh: inactive

Results for COc1cc(/C=N/NC(=O)C(Cc2c[nH]c3ccccc23)NC(=O)OCc2ccccc2)cc([N+](=O)[O-])c1O (stereo not drawn) ?
SARS PLP yeast: inactive; NS1 inh: inconclusive; Pf growth 48h: inactive; Pf growth 96h: inactive; CHX counter: inactive; Shiga toxin inh: inactive

What do the screens show for `Nc1nc(Nc2ccccc2)nc2ccccc12`?
SARS PLP yeast: inactive; NS1 inh: inactive; Pf growth 48h: 3.3µM; Pf growth 96h: inconclusive; CHX counter: inactive; Shiga toxin inh: inactive

Results for COC(=O)c1ccc(CNC(=O)COC(=O)c2cc(Cl)ccc2O)cc1 ?
SARS PLP yeast: inactive

How did COc1ccc(-c2oc3c(OC)c(OC)c(OC)c(O)c3c(=O)c2OC)cc1OC do in these assays?
SARS PLP yeast: inactive; NS1 inh: inactive; Pf growth 48h: inconclusive; Pf growth 96h: 3.29µM; CHX counter: inactive; Shiga toxin inh: inactive

How did CCn1c(SCC(=O)O)nnc1-c1ccccc1OC do in these assays?
SARS PLP yeast: inactive; NS1 inh: inactive; Pf growth 48h: inactive; Pf growth 96h: inactive; CHX counter: 48.9; Shiga toxin inh: 102.6

How did CCCCOC(=O)c1ccc(O)cc1 do in these assays?
SARS PLP yeast: inactive; NS1 inh: inactive; Pf growth 48h: inactive; Pf growth 96h: inactive; CHX counter: inactive; Shiga toxin inh: inactive
